Bioassay records (PubChem)
BAZ2B block: inhibitors of human BAZ2B bromodomain; actives 4.4% (n = 360,000); AlphaScreen BAZ2B-H3K14Ac peptide displacement; Potency, µM (top dose mostly 114 µM), for the others: at the highest dose activity change, negative = inhibition, most hits filed as inhibitors; Q9UIF8; AID 504333; further: on the % scale 0 is the no-effect control and ±100 the full control effect; nearly all actives have a fitted effect of over 60% in size
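AlphaScreen displacement of biotin-H3(5-23)K14Ac peptide (50 nM final) from BAZ2B (50 nM final) in PBS pH 7.4, 0.01% Tween-20; complex preformed 30 min RT, then compounds (top 110 uM) 30 min RT, beads 20 min dark.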
G9a inh: blocks human histone lysine methyltransferase G9a. Q96KQ7. G9a H3K9 monomethylation, AlphaScreen, 2 h. Potency, µM (titrated, usually from 102 µM), for inactives: at the highest dose activity, negative = inhibition, actives largely listed as inhibitors. actives 8.8% (n = 350,000). AID 504332; further: on the % scale 0 is the no-effect control and ±100 the full control effect; nearly all actives have a fitted effect of over 75% in size
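Signal arises when biotinylated H3K9 peptide, once monomethylated, bridges streptavidin donor and antibody-captured acceptor beads. Enzyme at 20 nM was preincubated 15 min with test compounds; peptide 500 nM and SAM 20 uM then reacted for 2 h.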
GLS inh: glutaminase GLS (human) inhibition; GLS enzymatic activity, qHTS titration; O94925; AID 624170; actives 0.21% (n = 410,000); Potency, µM (highest dose often 45.5 µM), for inactives: top-dose activity change, negative = inhibition, most hits filed as inhibitors; further: on the % scale 0 is the no-effect control and ±100 the full control effect
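hKGA in 45 mM KH2PO4 (pH 8.2), 0.02% Tween-20 with compound, then 1mM L-Glutamine (stock as added) plus glutamate oxidase/HRP/Amplex red coupling mix. Fluorescence read initially and after 30 min at RT; signal change reflects glutamate formation.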
HP1b binding inh: inhibitors of HP1-beta chromodomain binding to methylated histone tails; AID 540317; actives 0.56% (n = 390,000); P83916; Potency, µM (top dose mostly 114 µM), inactives show at the top dose activity change, negative = inhibition, usual class: inhibitors; AlphaScreen HP1-beta / biotin-H3K9me3 peptide binding; further: nearly all actives have a fitted effect of over 70% in size
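Compound inhibition of the preformed complex between 50 nM HP1-beta and 50 nM biotinylated H3K9me3 peptide was read by AlphaScreen. Buffer was PBS pH 7.4 with 0.01% Tween-20. Incubations ran 30 min at room temperature, with 10 ug/mL donor/acceptor beads.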
JMJD2A Tudor: blocks the human JMJD2A Tudor domain; O75164; Potency, µM (series often up to 114 µM), inactives show at the top dose activity change, negative = inhibition, actives largely listed as inhibitors; AID 504339; actives 4.4% (n = 390,000); AlphaScreen JMJD2A-Tudor / H3K4me3 peptide binding; further: on the % scale 0 is the no-effect control and ±100 the full control effect; nearly all actives have a fitted effect of over 50% in size
Starred values were filed as active, the others as inactive; ? = inconclusive; . = no result given; ! = not active in a repeat; [ ] = remark or other dose. Most compounds without a hit are left out; they make up all but 10% or so of the library. The call rests on the fitted dose curve; in most records, active means well fitted curve in the direction sought with a large enough effect; inconclusive means small, poorly fitted or top-dose-only effect, or another doubt; inactive means no such curve, though single readings can be large; an effect the other way counts as inactive or inconclusive. Potency means the concentration at half of the fitted maximal effect.

SMILES | BAZ2B block | G9a inh | GLS inh | HP1b binding inh | JMJD2A Tudor
CCn1ccc(C(=O)Nc2ccc3c(c2)CCC3)n1 | 10% | -36% | 7% | 28% | 12%
N#Cc1cnc(SCCc2ccccc2)nc1N | -1% | ? | -1% | 64% | -4%
COc1cccc(-c2nc(SCC(=O)NC3CCCC3)c(-c3ccc(C)cc3)[nH]2)c1 | -5% | -5%[59 µM] | 5% | 4% | ?
Nc1nc(N2CCCCC2)nc2ccccc12 | -4% | 50µM* | 19% | 25% | -6%
CN(CC(=O)Nc1ccc(F)cc1F)S(=O)(=O)c1ccc(C(=O)N2CCOCC2)s1 | -2% | 9%[59 µM] | -16% | -2% | -11%
CC(=O)Oc1ccc2ccc3ccc(C(C)=O)cc3c2c1 | . | . | -17% | 3% | -6%
COc1ccc(SCC(CC(C)C)N2CCN(CCc3ccccc3)CCC2=O)cc1 (stereo unspecified) | . | . | . | 28% | ?
COc1ccc(NS(=O)(=O)c2cc3[nH]c(=O)c(=O)[nH]c3cc2C)cc1OC | 79µM* | -26%[59 µM] | 30% | 40% | -5%
CN(C)CCCN1c2ccccc2Sc2ccc(Cl)cc21 | 40µM* | 71µM*! | -2% | ? | 20µM*
O=Cc1ccc(OCc2cn(CC(=O)c3ccc(O)cc3)nn2)cc1 | . | . | 1% | 29% | -16%
Cn1c(-c2ccccc2)cnc1SCC(=O)N1CCCc2ccccc21 | 45µM* | ? | 11% | ? | ?
Cc1ccc(/C=N/c2sc3c(c2C#N)CCCCC3)o1 | 28µM* | 14µM* | -3% | ? | 56µM*
COc1ccc(Nc2ncc3c(n2)CCN(Cc2cccc(F)c2F)C3)c(OC)c1 | ? | -18%[12.7 µM] | -1% | -7% | ?
Cc1c(Cl)c(C(F)F)nn1CC(=O)NC1C(=O)N2C(C(=O)O)=C(CSc3nnnn3C)CSC12 (stereo unspecified) | -38% | 28µM* | -13% | 7% | -30%
Cc1cc2c(s1)c1cnn(Cc3cccc(C(F)(F)F)c3)c(=O)c1n2C | . | . | . | . | -28%
COc1ccc(CCNc2nc(-c3ccc(O)cc3)cs2)cc1OC | ? | 22µM* | -3% | -7% | ?
O=C(CN1C(=O)CCc2cc(S(=O)(=O)N3CCOCC3)ccc21)NCc1ccc(F)cc1 | -3% | 24%[59 µM] | 8% | 20% | -16%
O=[N+]([O-])c1ccc(Oc2cccc(C(F)(F)F)c2)nc1 | -20% | 2% | 19% | -5% | ?
O=C(NCCCn1ccnc1)C(F)(F)C(F)(F)C(=O)NCCCn1ccnc1 | 20µM* | 14µM* | -7% | 40% | ?
CCC(=O)Nc1ccc(N2CCOCC2)c(S(=O)(=O)Nc2ccc(OC)cc2)c1 | ? | 1% | -32% | 13% | -4%
CSc1nc(COC(=O)NC(C)C)c(COC(=O)NC(C)C)n1Cc1ccccc1 | . | . | -9% | . | .
COCCNCc1cc(C)n(-c2cc(S(=O)(=O)N3CCOCC3)ccc2N2CCCC2)c1C | . | . | -13% | -37% | 5µM*
CC1(C)CC2CC(C)(CN2CC(O)c2ccccc2)C1 (stereo unspecified) | ? | 22µM* | 13% | -25% | 5.6µM*
CC(=O)Nc1ccc(NC2CCCCC2NS(=O)(=O)c2ccc(Cl)cc2)cc1 (stereo unspecified) | -34% | 40µM* | 15% | 7% | -7%
Clc1ccc(OCc2nn3c(C4CCCCC4)nnc3s2)cc1 | -1% | 8.9µM* | 2% | -21% | -25%
SMILES | BAZ2B block | G9a inh | GLS inh | HP1b binding inh | JMJD2A Tudor
CCn1c(Cn2nnc(-c3ccccc3)n2)nnc1SCC(=O)Nc1ccc(N(C)C)cc1 | -5% | 13µM* | 9% | 23% | -27%
O=S(=O)(Nc1cc(Br)cc2cccnc12)c1ccccc1 | . | . | . | 9% | -20%
CN(C)S(=O)(=O)c1cccc(NC(=S)NC(=O)c2ccco2)c1 | -6% | 40µM* | 2% | 18% | ?
COc1cccc(N=Nc2c(=O)[nH]n3c(=O)cc(C)[nH]c23)c1 | 50µM* | ? | 34% | -7% | ?
CCNC(=S)NNc1nncc2ccccc12 | -24% | ? | ? | 3% | ?
Cc1cc(C)c2nc(N(CCN(C)C)C(=O)c3ccc(S(=O)(=O)N(C)CC4CCCO4)cc3)sc2c1 (stereo unspecified) | ? | 79µM* | 19% | -15% | ?
COc1ccc2c(c1)CC/C(=C\Nc1ccc3c(c1)OCO3)C2=O | ? | 2.5µM* | 12% | ? | ?
O=[N+]([O-])c1ccc(COc2ccc(Br)cc2CN2CCOCC2)cc1 | ? | 50µM* | 1% | -7% | ?
C=CCc1ccc(OCCCNC2CCCC2)c(OC)c1 | . | . | -3% | ? | 79µM*
COc1ccccc1C1/C(=C(\O)c2ccc3c(c2)OCCO3)C(=O)C(=O)N1CCCn1ccnc1 (stereo unspecified) | ? | 40µM* | -5% | 17% | -29%
O=C(Cn1nnc(-c2ccc(Cl)cc2)n1)NCc1ccco1 | 50µM* | ? | 6% | 22% | -32%
COc1cc2c(cc1OC)C(CNC(=O)C=Cc1ccccc1)C2 (stereo unspecified) | . | . | 11% | . | .
CCc1c(C)sc(NC(=O)c2cc(C)no2)c1C#N | ? | 13µM* | 7% | -17% | -18%
c1ccc(-c2nnc3sc(Cc4cccs4)nn23)cc1 | -23% | ? | -14% | 1% | -25%
Cc1cccc(-c2nc3c4ccccc4nc(N4CCN(c5ccccc5F)CC4)n3n2)c1 | 2% | ? | 0% | 44% | -7%
CN1c2ccsc2/C(=N/Nc2ccc(F)cc2)CS1(=O)=O | ? | 14µM* | ? | ? | 25µM*
CC(=O)O/C(=C\c1cn(C(C)=O)c2ccccc12)C(=O)O | ? | 35µM* | ? | 31% | -1%
Cc1ccc(CCNC(=O)CCN2N=C(c3ccc(C)cc3)CCC2=O)cc1 | 8% | -5%[59 µM] | 8% | 36% | -19%
CC(C)c1ccc(-c2nnc(N)s2)cc1 | 2% | 45µM* | -3% | -7% | -13%
COCCCNC(=O)C1CCN(C(=O)c2cnn(-c3ccccc3)c2-n2cccc2)CC1 | 0% | 14%[59 µM] | 6% | 47% | 1%
Cc1ccc(CNC(=O)c2ccccc2N(C)S(C)(=O)=O)cc1 | -12% | 40µM* | 2% | -10% | 6%
